Bioassay records: PubChem, National Center for Advancing Translational Sciences (NCATS)
HT1080NT lethal = kills 2HG-producing HT-1080-NT fibrosarcoma cells | AID 686970 | HT-1080-NT fibrosarcoma viability, CellTiter-Glo ATP luminescence, 48 h | 360,000 compounds, 1.6% hits | Potency, µM (highest dose often 46.1 µM), without a hit: at the highest dose activity, negative = less viability, most hits filed as cytotoxic;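 note: NT is the 2HG producing partner of a matched IDH1 knockdown line; potency is the fitted concentration of half-maximal effect; 0% = DMSO-treated cells and -100% = media-only wells without cells; nearly all actives have a fitted effect of over 55% in size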
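HT-1080-NT; 750 cells/well; 5% FBS RPMI; 48 h compound, 37 degrees C; CellTiter-Glo luminescence; curve fitting and curve-class assignment.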
IL-1B inflam inh = blocks inflammasome-driven IL-1 beta release; activity change, % at 57.5 µM; THP-1 LPS/ATP IL-1B secretion, AlphaLISA, 16 h; active compounds read low; 360,000 compounds, 4.7% hits; in the data active = activity change below about -50%; inconclusive = mostly about -30% to -49%
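Secreted IL-1B measured by AlphaLISA bead assay after 16 h compound exposure of THP-1 cells; compounds (final up to 57.5 uM) added 1 h before LPS (250 ng/mL) and ATP (1.25 mM) stimulation; lower signal means less secretion.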
TDP1 cell noCPT = qHTS for Inhibitors of human tyrosyl-DNA phosphodiesterase 1 (TDP1): qHTS in cells in absence of CPT; DT40 Tdp1-/- hTDP1 cells, no CPT, ATP luminescence, 48 h; Potency, µM (highest dose often 46.2 µM), inactives show at the top dose activity change, negative = growth inhibition, usual class: inhibitors; 420,000 compounds, 15% hits; AID 686978, 2013; note: potency is the fitted concentration of half-maximal effect; nearly all actives have a fitted effect of over 55% in size
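Chicken DT40 Tdp1-/- cells complemented with human TDP1, screened without camptothecin (DMSO vehicle only), 400 cells/well. Compounds pin-transferred, cells incubated at 37 °C for at least 48 hr. Growth read as ATP-dependent luminescence (CellTiter-Glo, 30 min at RT).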
ELG1 repair inh = inhibitors of ELG1-dependent DNA repair in HEK293T cells; Potency, µM (doses to about 46.1 µM), for the others: at the top dose activity change, negative = inhibition, hits mostly inhibitors; HEK293T ELG1-luciferase reporter, luminescence, 16 h; DNA damage induced by 5-fluorouridine; AID 504467; 330,000 compounds, 2.3% hits; note: potency is the fitted concentration of half-maximal effect; nearly all actives have a fitted effect of over 55% in size
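Cells (2,000 per well) received 5-fluorouridine plus test compound or DMSO and were incubated 16 hr at 37 °C, 5% CO2. Luciferase activity was read by luminescence 30 min after ONE-Glo addition; signal suppression marked inhibition of damage-induced ELG1 function.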
TDP1 cell CPT = growth inhibition of DT40 Tdp1-/-;hTDP1 cells with camptothecin (screen for TDP1 inhibitors); chicken DT40 Tdp1-/-;hTDP1 cells + 20 nM CPT, ATP luminescence, 48 h; Potency, µM (titrated, usually from 46.2 µM), for the others: at the top dose activity change, negative = growth inhibition, most hits filed as inhibitors; 420,000 compounds, 12% hits; note: potency is the fitted concentration of half-maximal effect; nearly all actives have a fitted effect of over 55% in size
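Chicken DT40 Tdp1-/- cells complemented with human TDP1, 400 cells/well, exposed to compounds plus 20 nM camptothecin for at least 48 h at 37 C; viability read as ATP content by CellTiter-Glo luminescence.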
HT1080 IDH1KD tx = HT-1080 IDH1 knockdown cell toxicity (counter line) | HT-1080 IDH1 knockdown viability, ATP luminescence, 48 h | Potency, µM (top dose mostly 46.1 µM), for the others: at the highest dose activity, negative = toxicity, usual class: cytotoxic | 360,000 compounds, 2% hits;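 note: potency is the fitted concentration of half-maximal effect; 0% = DMSO wells and -100% = cell-free medium wells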
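HT-1080-IDH1KD cells (IDH1 knocked down), 750/well in RPMI with 5% FBS, treated with compound 48 h at 37 degrees C. Viability by CellTiter-Glo luminescence, normalised to DMSO and no-cell wells; concentration-response curves classed.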
Numbers without * were called inactive; [ ] = dose if it differs, or a comment. Only some compounds are listed: those with a hit (about 19% of all), similar ones and a draw of the others. Unless noted, calls come from the whole dose curve; as a rule, active = well fitted curve in the direction sought with a large enough effect; inconclusive = small, poorly fitted or top-dose-only effect, or another doubt; inactive = no such curve, though single readings can be large; an effect the other way counts as inactive or inconclusive. Unless noted, % is set by controls: 0 for no effect and ±100 for the full control effect.

`Cc1cccn2c(=O)c(/C=C(\C#N)C(=O)NCc3ccco3)c(N3CCCCCC3)nc12` gave HT1080NT lethal -19%, IL-1B inflam inh -29, TDP1 cell noCPT inconclusive, ELG1 repair inh inconclusive, TDP1 cell CPT inconclusive and HT1080 IDH1KD tx -21%.
`Cc1n(Cc2ccccc2)c2ccccc2[n+]1Cc1ccccc1` gave HT1080NT lethal -16%, IL-1B inflam inh -72*, TDP1 cell noCPT 0.73µM*, ELG1 repair inh inconclusive, TDP1 cell CPT 1.2µM* and HT1080 IDH1KD tx inconclusive.
Screening COc1cccc(NC(=O)CSc2cc(C)[nH]c(=O)n2)c1 returned TDP1 cell noCPT -28% and TDP1 cell CPT -8%.
`CCN(CC)S(=O)(=O)c1cccc(NC(=O)CSc2nc3ccccc3[nH]2)c1` gave HT1080NT lethal -1%, IL-1B inflam inh -57*, TDP1 cell noCPT 16µM*, ELG1 repair inh 23µM*, TDP1 cell CPT 23µM* and HT1080 IDH1KD tx -7%.
Screening CC1(C)CC(NC(=O)C2CCN(S(=O)(=O)c3cccc(C(F)(F)F)c3)CC2)CC(C)(C)N1 returned HT1080NT lethal -2%, IL-1B inflam inh 0, TDP1 cell noCPT 0%, ELG1 repair inh inconclusive, TDP1 cell CPT -25% and HT1080 IDH1KD tx 4%.
O=[N+]([O-])c1cc2c(c([N+](=O)[O-])c1)Nc1ccccc1O2 was read as HT1080NT lethal inconclusive, IL-1B inflam inh inconclusive, TDP1 cell noCPT 7.3µM*, TDP1 cell CPT 12µM* and HT1080 IDH1KD tx -4%.
Screening CCCn1c(-c2cc(OC)c(OC)c(OC)c2)nc2c1c(=O)[nH]c(=O)n2Cc1ccccc1 returned HT1080NT lethal -12%, IL-1B inflam inh 4, TDP1 cell noCPT -97%, ELG1 repair inh inconclusive, TDP1 cell CPT 3.3µM* and HT1080 IDH1KD tx -28%.
Screening COc1ccc(OC)c(NC(=O)Nc2nc(CN)cs2)c1 returned HT1080NT lethal 2%, IL-1B inflam inh -8, TDP1 cell noCPT inconclusive, TDP1 cell CPT inconclusive and HT1080 IDH1KD tx 3%.
COc1cccc(N2CCN(S(=O)(=O)c3c(C)[nH]c(C)c3C(=O)N3CCCCC3)CC2)c1 was read as HT1080NT lethal -1%, IL-1B inflam inh -14, TDP1 cell noCPT -51%, ELG1 repair inh -9%, TDP1 cell CPT -27% and HT1080 IDH1KD tx -8%.
Screening COc1cccc(-c2ccc3ncnc(N4CCOCC4)c3c2)c1 returned TDP1 cell noCPT 26µM* and TDP1 cell CPT 15µM*.
`O=C(CSc1nc2c([nH]c3ccccc32)c(=O)n1-c1cccc(C(F)(F)F)c1)N1CCc2ccccc21` gave TDP1 cell noCPT 8.2µM* and TDP1 cell CPT 7.3µM*.
`COc1ccccc1C1CN(Cc2c(C)nc3sccn23)Cc2ccccc2O1` (stereo not given) gave TDP1 cell noCPT -20% and TDP1 cell CPT 7%[9.04 µM].
`NC(=S)c1c(Cl)cc(C(F)(F)F)cc1Cl` gave HT1080NT lethal 9%, IL-1B inflam inh 6, TDP1 cell noCPT -1%, ELG1 repair inh -22%, TDP1 cell CPT 2% and HT1080 IDH1KD tx 13%.
Screening O=C(Nc1ccc([N+](=O)[O-])cc1)NN1CCCCCC1 returned HT1080NT lethal -1%, IL-1B inflam inh -99*, TDP1 cell noCPT 15µM*, TDP1 cell CPT 23µM* and HT1080 IDH1KD tx 1%.
`Cc1ccc(NC(=O)CSc2ncnc3c2sc2ccccc23)cc1C` gave TDP1 cell noCPT 0% and TDP1 cell CPT -12%.
`COc1cccc(NC(=O)CCC2CCN(C(=O)c3sccc3C)CC2)c1` gave HT1080NT lethal -12%, IL-1B inflam inh 0, TDP1 cell noCPT 21µM*, ELG1 repair inh inconclusive, TDP1 cell CPT 21µM* and HT1080 IDH1KD tx -9%.
Screening O=C(CN1CCN(S(=O)(=O)c2ccc(Cl)cc2)CC1)c1ccc(O)c(O)c1 returned HT1080NT lethal -7%, IL-1B inflam inh 45, TDP1 cell noCPT 8.2µM*, ELG1 repair inh -3%, TDP1 cell CPT 12µM* and HT1080 IDH1KD tx 0%.
CS(=O)(=O)c1ccc(C(=O)N(Cc2ccccc2)c2ccccc2)cc1 was read as HT1080NT lethal -4%, IL-1B inflam inh 11, TDP1 cell noCPT inconclusive, ELG1 repair inh 2%, TDP1 cell CPT inconclusive and HT1080 IDH1KD tx 10%.
Screening O=[N+]([O-])c1ccc(-c2csc(Nc3ccccc3)[n+]2Cc2ccccc2)cc1 returned HT1080NT lethal -1%, IL-1B inflam inh -7, TDP1 cell noCPT 21µM*, ELG1 repair inh inconclusive, TDP1 cell CPT 21µM* and HT1080 IDH1KD tx -1%.
CCOc1ccc2nc(NC(=O)CSc3ccc(Cl)cc3)sc2c1 was read as HT1080NT lethal -17%, IL-1B inflam inh -1, TDP1 cell noCPT inconclusive, ELG1 repair inh 3%, TDP1 cell CPT inconclusive and HT1080 IDH1KD tx -18%.
`O=C(Cc1cccc([N+](=O)[O-])c1)NCc1nc2cccnc2n1Cc1ccc(F)cc1` gave TDP1 cell noCPT -18% and TDP1 cell CPT -5%.
For O=C(NCCC1=CCCCC1)C1CCC(CNc2nc(=S)[nH]c3ccccc23)CC1 (stereo not given) the results were HT1080NT lethal -2%, IL-1B inflam inh -27, TDP1 cell noCPT 16µM*, ELG1 repair inh inconclusive, TDP1 cell CPT inconclusive and HT1080 IDH1KD tx -9%.
`Oc1c(Cl)cc(Cl)cc1/C=N/Nc1ncc(Br)cn1` gave HT1080NT lethal inconclusive, IL-1B inflam inh 10, TDP1 cell noCPT 1.3µM*, ELG1 repair inh inconclusive, TDP1 cell CPT 1.2µM* and HT1080 IDH1KD tx inconclusive.
`Cc1ccc(C)c(C(=O)C(C)Sc2nc3nn(-c4ccccc4)c(=O)c-3c3n2CCCCC3)c1` (stereo not given) gave HT1080NT lethal 8%, IL-1B inflam inh 0, TDP1 cell noCPT 21µM*, ELG1 repair inh 0%, TDP1 cell CPT inconclusive and HT1080 IDH1KD tx 9%.
